# Results filed as inconclusive are left out. Values without a mark were called inactive. The source made the active and inactive calls. Calls follow the shape of the dose curve; as a rule, active = well fitted curve in the direction sought with a large enough effect in the repeat runs; inconclusive = weak or mixed curves; inactive = no such curve, though single readings can be large; an effect the other way counts as inactive or inconclusive.
# Biological target: Nuclear receptor subfamily 1 group I member 2 (Rattus norvegicus) (UniProt Q9R1A7)
# Sequence (Q9R1A7 whole entry, looked up): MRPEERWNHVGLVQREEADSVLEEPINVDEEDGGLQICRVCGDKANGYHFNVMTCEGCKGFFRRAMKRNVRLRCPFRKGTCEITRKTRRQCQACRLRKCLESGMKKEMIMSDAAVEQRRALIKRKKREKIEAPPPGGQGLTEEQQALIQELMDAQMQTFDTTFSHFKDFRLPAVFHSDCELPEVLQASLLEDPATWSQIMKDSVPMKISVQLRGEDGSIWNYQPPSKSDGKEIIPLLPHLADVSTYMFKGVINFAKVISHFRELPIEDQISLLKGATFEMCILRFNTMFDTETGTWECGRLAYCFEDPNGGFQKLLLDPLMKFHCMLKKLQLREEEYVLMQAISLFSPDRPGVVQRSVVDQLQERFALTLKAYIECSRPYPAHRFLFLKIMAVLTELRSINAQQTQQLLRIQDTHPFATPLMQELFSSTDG
# Assay: Rat pregnane X receptor (rPXR) activation by small molecules, qHTS assay (AID 1346983); also: nearly all actives have a fitted effect of over 20% in size
# Conditions: rPXR luciferase reporter cells, One-Glo luminescence, 24 h; max activation: hits give high values
# Procedure, shortened: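 Cell-based rPXR luciferase reporter assay, 2,000 cells per well, rested 5hr at 37 C before compound addition in DMSO, then 24 hr at 37 C. One-Glo reagent was added and luminescence read after 30 min at room temperature.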
# % is scaled to controls: 0 for no effect and ±100 for the full control effect.
row,SMILES,max activation [%]
1,CCCCO,-3.27
2,O=C(NCCO[N+](=O)[O-])c1cccnc1,-6.7
3,CCCCc1ncc(/C=C(\Cc2cccs2)C(=O)O)n1Cc1ccc(C(=O)O)cc1,-2.02
4,CN(Cc1ccc(C(C)(C)C)cc1)Cc1cccc2ccccc12,1.25
5,OCCN1CCN(CCCN2c3ccccc3C=Cc3ccccc32)CC1,-15.2

# Biological target: Cytochrome P450 2D6 (Homo sapiens) (UniProt P10635)
# Sequence (P10635 whole entry, looked up): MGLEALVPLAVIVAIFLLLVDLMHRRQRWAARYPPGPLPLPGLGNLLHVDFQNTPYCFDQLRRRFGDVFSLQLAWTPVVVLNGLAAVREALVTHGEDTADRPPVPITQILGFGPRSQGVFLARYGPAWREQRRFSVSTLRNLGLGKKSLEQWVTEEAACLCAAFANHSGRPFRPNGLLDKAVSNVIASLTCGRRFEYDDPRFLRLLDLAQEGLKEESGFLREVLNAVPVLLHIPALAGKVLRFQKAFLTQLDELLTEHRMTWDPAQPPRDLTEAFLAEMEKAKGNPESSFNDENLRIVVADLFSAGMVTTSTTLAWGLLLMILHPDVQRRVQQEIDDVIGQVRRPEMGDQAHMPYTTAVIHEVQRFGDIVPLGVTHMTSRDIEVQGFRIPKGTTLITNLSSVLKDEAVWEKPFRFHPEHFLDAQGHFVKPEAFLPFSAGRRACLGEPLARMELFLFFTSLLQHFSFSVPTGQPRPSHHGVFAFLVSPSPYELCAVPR
# Assay: Cytochrome P450 Family 2 Subfamily D Member 6 (CYP2D6) small molecule antagonists: luciferase reporter qHTS assay (AID 1671196); also: nearly all actives have a fitted effect of over 50% in size; also: potency is read from the fitted curve at half-maximal effect
# Conditions: P450-Glo CYP2D6 enzyme assay, luciferin luminescence, 1 h; series mostly up to 115 µM; activity change, negative = inhibition: at the top concentration
# Procedure, shortened: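 Chemicals tested for interference with CYP2D6 activity; proluciferin substrate, NADPH regeneration, 1 h at room temperature, luminescent detection.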
SMILES,Potency,"activity change, negative = inhibition"
CN(C)CCN(Cc1ccsc1)c1ccccn1,3.89 µM (active),
O=C(O)c1ccco1,,-17.7%
CN1Cc2cc(C(=O)N3CCC(C4CCNCC4)CC3)ccc2NC(CC(=O)O)C1=O (stereo unspecified),,-12.7% [at 53 µM]
COc1cc(Cl)c(OC)cc1N,63.3 µM (active),
CC(COCCO)OCCO (stereo unspecified),25.8 µM (active),
CCCCCCCCCCCC(=O)OC[C@@H](O)[C@H]1OC[C@H](OCCO)[C@H]1OCCO,,-15.2%
O=S(=O)(Oc1ccc(Cl)cc1)c1ccccc1,31.7 µM (active),
CCOC(=O)Cc1cccc2ccccc12,,-10.9%
CCCCc1ncc(/C=C(\Cc2cccs2)C(=O)O)n1Cc1ccc(C(=O)O)cc1,,-11.6% [at 53 µM]
CCOc1ccc(N=Nc2ccc(/C=C/c3ccc(N=Nc4ccc(OCC)cc4)cc3S(=O)(=O)O)c(S(=O)(=O)O)c2)cc1,,-8.44%
OCCNCc1ccccc1,35.6 µM (active),
Cc1ccccc1S(=O)(=O)O,,-19.9%
COCC(C)OC(C)=O (stereo unspecified),,2.16%
Cc1nn(C)c(Oc2ccccc2)c1/C=N/OCc1ccc(C(=O)OC(C)(C)C)cc1,,-24.4%
O=P(O)(OCc1ccccc1)OCc1ccccc1,,-15.3%
Nc1ccc([N+](=O)[O-])c(C(F)(F)F)c1,,-7.01% [at 53 µM]

# — PubChem BioAssay (Tox21)
